Data: PubChem BioAssay AID1159580 (chemical genetic matrix, 2015)
Among all 5,500 compounds or so, about 2,000 (36%) were called active. Inconclusive results (about 18%) are left out. Cut-off read from the data, not from the text of the source: active = normalized growth mostly below about 0.91 (no sharp cut-off); inconclusive = no clear call, values can overlap the other calls; inactive = mostly above about 0.92. Some of the results follow.

Experiment: chemical genetic growth profiling, strain panel (AID 1159580);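 note: tested at 20 µM; growth read once vehicle control cultures reached saturation at 30 °C; 1 = growth at the plate median or of vehicle wells; lower values mean less growth of the strain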
Details: growth OD
[1] = S. cerevisiae deletion strains, locus YDL101C, strain DUN1, active compounds read low
[2] = S. cerevisiae deletion strains, locus YHR030C, strain SLT2, active compounds read low

Measured: normalized growth

S=C(NNC(=S)NC1CC2C=CC1C2)Nc1ccc(Br)c(Cl)c1 (stereo not drawn)
inactive: S. cerevisiae deletion strains, locus YAR019C, strain CDC15, active compounds read low 0.981 | S. cerevisiae deletion strains, locus YBL105C, strain PKC1, active compounds read low 0.987 | S. cerevisiae deletion strains, locus YBR135W, strain CKS1, active compounds read low 0.986 | S. cerevisiae deletion strains, locus YBR136W, strain MEC1, active compounds read low 0.976 | S. cerevisiae deletion strains, locus YBR160W, strain CDC28, active compounds read low 0.984 | S. cerevisiae deletion strains, locus YDL017W, strain CDC7, active compounds read low 0.986 | S. cerevisiae deletion strains, locus YDL028C, strain MPS1, active compounds read low 0.979 | [1] 0.989 | S. cerevisiae deletion strains, locus YDL108W, strain KIN28, active compounds read low 0.989 | S. cerevisiae deletion strains, locus YDL132W, strain cdc53, active compounds read low 0.987 | S. cerevisiae deletion strains, locus YDL214C, strain PRR2, active compounds read low 0.948 | S. cerevisiae deletion strains, locus YDR052C, strain DBF4, active compounds read low 0.994 | S. cerevisiae deletion strains, locus YDR054C, strain cdc34, active compounds read low 0.976 | S. cerevisiae deletion strains, locus YDR226W, strain ADK1, active compounds read low 0.982 | S. cerevisiae deletion strains, locus YDR477W, strain SNF1, active compounds read low 0.932 | S. cerevisiae deletion strains, locus YER123W, strain YCK3, active compounds read low 0.931 | S. cerevisiae deletion strains, locus YER133W, strain GLC7, active compounds read low 0.922 | S. cerevisiae deletion strains, locus YFL009W, strain cdc4, active compounds read low 0.98 | S. cerevisiae deletion strains, locus YFL029C, strain CAK1, active compounds read low 0.982 | S. cerevisiae deletion strains, locus YFR003C, strain YPI1, active compounds read low 0.985 | S. cerevisiae deletion strains, locus YFR019W, strain FAB1, active compounds read low 0.993 | S. cerevisiae deletion strains, locus YFR028C, strain CDC14, active compounds read low 0.986 | S. cerevisiae deletion strains, locus YGR040W, strain KSS1, active compounds read low 0.939 | S. cerevisiae deletion strains, locus YGR052W, strain FMP48, active compounds read low 0.954 | S. cerevisiae deletion strains, locus YGR092W, strain DBF2, active compounds read low 0.922 | [2] 0.889 | S. cerevisiae deletion strains, locus YHR079C, strain IRE1, active compounds read low 0.954 | S. cerevisiae deletion strains, locus YHR082C, strain KSP1, active compounds read low 1.03 | S. cerevisiae deletion strains, locus YHR205W, strain SCH9, active compounds read low 0.972 | S. cerevisiae deletion strains, locus YIL147C, strain SLN1, active compounds read low 0.983 | S. cerevisiae deletion strains, locus YJL095W, strain BCK1, active compounds read low 0.927 | S. cerevisiae deletion strains, locus YJL128C, strain PBS2, active compounds read low 0.943 | S. cerevisiae deletion strains, locus YJL157C, strain FAR1, active compounds read low 0.927 | S. cerevisiae deletion strains, locus YJR016C, strain ILV3, active compounds read low 0.984 | S. cerevisiae deletion strains, locus YJR066W, strain TOR1 (second series), active compounds read low 0.972 | S. cerevisiae deletion strains, locus YJR066W, strain TOR1, active compounds read low 1.05 | S. cerevisiae deletion strains, locus YKL048C, strain ELM1, active compounds read low 0.982 | S. cerevisiae deletion strains, locus YKL067W, strain YNK1, active compounds read low 0.94 | S. cerevisiae deletion strains, locus YKL101W, strain HSL1, active compounds read low 0.961 | S. cerevisiae deletion strains, locus YKL193C, strain SDS22, active compounds read low 0.975 | S. cerevisiae deletion strains, locus YKL203C, strain TOR2, active compounds read low 0.994 | S. cerevisiae deletion strains, locus YLR113W, strain HOG1, active compounds read low 0.896 | S. cerevisiae deletion strains, locus YLR133W, strain CKI1, active compounds read low 0.959 | S. cerevisiae deletion strains, locus YLR403W, strain SFP1, active compounds read low 0.939 | S. cerevisiae deletion strains, locus YML070W, strain DAK1, active compounds read low 0.942 | S. cerevisiae deletion strains, locus YMR001C, strain CDC5, active compounds read low 0.984 | S. cerevisiae deletion strains, locus YMR205C, strain PFK2 (second series), active compounds read low 0.957 | S. cerevisiae deletion strains, locus YMR277W, strain FCP1, active compounds read low 0.983 | S. cerevisiae deletion strains, locus YNL006W, strain LST8, active compounds read low 0.984 | S. cerevisiae deletion strains, locus YNL020C, strain ARK1, active compounds read low 0.952 | S. cerevisiae deletion strains, locus YNL161W, strain CBK1, active compounds read low 0.982 | S. cerevisiae deletion strains, locus YNL183C, strain NPR1, active compounds read low 1.04 | S. cerevisiae deletion strains, locus YNL207W, strain RIO2, active compounds read low 0.977 | S. cerevisiae deletion strains, locus YNL222W, strain SSU72, active compounds read low 0.991 | S. cerevisiae deletion strains, locus YNL307C, strain MCK1 (second series), active compounds read low 0.956 | S. cerevisiae deletion strains, locus YOL078W, strain AVO1, active compounds read low 0.984 | S. cerevisiae deletion strains, locus YOL136C, strain PFK27, active compounds read low 0.964 | S. cerevisiae deletion strains, locus YOR061W, strain CKA2, active compounds read low 0.947 | S. cerevisiae deletion strains, locus YOR119C, strain RIO1, active compounds read low 0.994 | S. cerevisiae deletion strains, locus YOR231W, strain MKK1, active compounds read low 0.963 | S. cerevisiae deletion strains, locus YOR329C, strain SCD5, active compounds read low 0.993 | S. cerevisiae deletion strains, locus YPL031C, strain PHO85, active compounds read low 0.928 | S. cerevisiae deletion strains, locus YPL153C, strain RAD53, active compounds read low 0.932 | S. cerevisiae deletion strains, locus YPL204W, strain HRR25, active compounds read low 0.939 | S. cerevisiae deletion strains, locus YPL209C, strain IPL1, active compounds read low 0.986 | S. cerevisiae deletion strains, locus YPL256C, strain CLN2, active compounds read low 0.987 | S. cerevisiae deletion strains, locus YPR025C, strain CCL1, active compounds read low 0.987 | S. cerevisiae deletion strains, locus YPR106W, strain ISR1, active compounds read low 0.981 | S. cerevisiae deletion strains, locus YPR111W, strain DBF20, active compounds read low 0.983 | S. cerevisiae deletion strains, strain NNK1, active compounds read low 0.983 | S. cerevisiae deletion strains, strain TSCII, active compounds read low 0.985

CCOC(=O)c1sc(-c2ccc(C)cc2)nc1O
active: S. cerevisiae deletion strains, locus YAL013W, strain DEP1, active compounds read low 0.182 | S. cerevisiae deletion strains, locus YBR229C, strain ROT2, active compounds read low 0.136 | [1] 0.267 | S. cerevisiae deletion strains, locus YDL134C, strain PPH21, active compounds read low 0.716 | S. cerevisiae deletion strains, locus YDR150W, strain NUM1, active compounds read low 0.195 | S. cerevisiae deletion strains, locus YEL061C, strain CIN8, active compounds read low 0.583 | S. cerevisiae deletion strains, locus YGR078C, strain PAC10, active compounds read low 0.122 | [2] 0.0748 | S. cerevisiae deletion strains, locus YHR087W, strain rtc3, active compounds read low 0.135 | S. cerevisiae deletion strains, locus YJL187C, strain SWE1, active compounds read low 0.107 | S. cerevisiae deletion strains, locus YJR043C, strain POL32, active compounds read low 0.337 | S. cerevisiae deletion strains, locus YJR075W, strain HOC1, active compounds read low 0.174 | S. cerevisiae deletion strains, locus YKL190W, strain CNB1, active compounds read low 0.46 | S. cerevisiae deletion strains, locus YLR039C, strain RIC1, active compounds read low 0.409 | S. cerevisiae deletion strains, locus YLR058C, strain SHM2 (second series), active compounds read low 0.129 | S. cerevisiae deletion strains, locus YLR085C, strain ARP6, active compounds read low 0.228 | S. cerevisiae deletion strains, locus YLR262C, strain YPT6, active compounds read low 0.464 | S. cerevisiae deletion strains, locus YML094W, strain GIM5, active compounds read low 0.345 | S. cerevisiae deletion strains, locus YMR219W, strain ESC1, active compounds read low 0.218 | S. cerevisiae deletion strains, locus YNL153C, strain GIM3, active compounds read low 0.301 | S. cerevisiae deletion strains, locus YNL298W, strain CLA4 (second series), active compounds read low 0.118 | S. cerevisiae deletion strains, locus YNL322C, strain KRE1, active compounds read low 0.313 | S. cerevisiae deletion strains, locus YNR030W, strain Alg12, active compounds read low 0.438 | S. cerevisiae deletion strains, locus YPL055C, strain LGE1, active compounds read low 0.659 | S. cerevisiae deletion strains, locus YPL241C, strain CIN2, active compounds read low 0.463 | S. cerevisiae deletion strains, locus YPR135W, strain CTF4, active compounds read low 0.368 | S. cerevisiae strains, strain wild type, active compounds read low 0.518
